Experimental data: ChEMBL document CHEMBL1961873, “Compounds: GSK PKIS; Assays: Nanosyn kinase panel” (2012)

Legend:
[1] = target: Rho-associated protein kinase 1 (Homo sapiens) (UniProt Q13464); details: at 1 µM;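 note: reported values are mean percent inhibition of ROCK1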
[2] = target: Rho-associated protein kinase 2 (Homo sapiens) (UniProt O75116); details: at 0.1 µM
[3] = target: Rho-associated protein kinase 2 (Homo sapiens) (UniProt O75116); details: at 1 µM
[4] = target: Ribosomal protein S6 kinase alpha-1 (Homo sapiens) (UniProt Q15418); details: at 0.1 µM
[5] = target: Ribosomal protein S6 kinase alpha-1 (Homo sapiens) (UniProt Q15418); details: at 1 µM
[6] = target: Ribosomal protein S6 kinase alpha-3 (Homo sapiens) (UniProt P51812); details: at 0.1 µM
[7] = target: Ribosomal protein S6 kinase alpha-3 (Homo sapiens) (UniProt P51812); details: at 1 µM
[8] = target: Ribosomal protein S6 kinase alpha-2 (Homo sapiens) (UniProt Q15349); details: at 0.1 µM
[9] = target: Ribosomal protein S6 kinase alpha-2 (Homo sapiens) (UniProt Q15349); details: at 1 µM
[10] = target: Ribosomal protein S6 kinase alpha-6 (Homo sapiens) (UniProt Q9UK32); details: at 0.1 µM
[11] = target: Ribosomal protein S6 kinase alpha-6 (Homo sapiens) (UniProt Q9UK32); details: at 1 µM
[12] = target: T1, Serine/threonine-protein kinase Sgk1 (Homo sapiens) (UniProt O00141); details: at 0.1 µM
T1 sequence (whole entry): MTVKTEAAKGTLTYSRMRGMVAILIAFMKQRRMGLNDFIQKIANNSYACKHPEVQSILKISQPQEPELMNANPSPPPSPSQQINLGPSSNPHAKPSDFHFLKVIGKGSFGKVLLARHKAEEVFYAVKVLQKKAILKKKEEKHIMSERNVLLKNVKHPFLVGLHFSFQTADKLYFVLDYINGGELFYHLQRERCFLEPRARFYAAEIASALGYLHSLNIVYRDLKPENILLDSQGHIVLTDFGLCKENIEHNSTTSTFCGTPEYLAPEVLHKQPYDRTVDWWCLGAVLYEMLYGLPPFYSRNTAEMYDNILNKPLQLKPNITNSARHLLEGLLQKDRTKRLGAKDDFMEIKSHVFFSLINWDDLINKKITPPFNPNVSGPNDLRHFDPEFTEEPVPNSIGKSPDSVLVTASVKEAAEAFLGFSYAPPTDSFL

[13] = target: T1, Serine/threonine-protein kinase Sgk1 (Homo sapiens); details: at 1 µM
[14] = target: T2, Serine/threonine-protein kinase Sgk2 (Homo sapiens) (UniProt Q9HBY8); details: at 0.1 µM
T2 sequence (whole entry): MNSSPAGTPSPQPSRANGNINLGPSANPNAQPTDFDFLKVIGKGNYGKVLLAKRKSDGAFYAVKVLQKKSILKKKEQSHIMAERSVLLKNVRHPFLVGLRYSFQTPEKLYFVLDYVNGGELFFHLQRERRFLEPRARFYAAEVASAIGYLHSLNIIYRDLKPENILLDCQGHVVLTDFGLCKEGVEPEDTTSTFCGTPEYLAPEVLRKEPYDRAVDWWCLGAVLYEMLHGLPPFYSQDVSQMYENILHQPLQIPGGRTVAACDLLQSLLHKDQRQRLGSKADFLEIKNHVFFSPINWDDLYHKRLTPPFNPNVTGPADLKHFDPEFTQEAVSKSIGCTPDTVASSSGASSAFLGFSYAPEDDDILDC

[15] = target: T2, Serine/threonine-protein kinase Sgk2 (Homo sapiens); details: at 1 µM
[16] = target: T3, Serine/threonine-protein kinase Sgk3 (Homo sapiens) (UniProt Q96BR1); details: at 0.1 µM
T3 sequence (whole entry): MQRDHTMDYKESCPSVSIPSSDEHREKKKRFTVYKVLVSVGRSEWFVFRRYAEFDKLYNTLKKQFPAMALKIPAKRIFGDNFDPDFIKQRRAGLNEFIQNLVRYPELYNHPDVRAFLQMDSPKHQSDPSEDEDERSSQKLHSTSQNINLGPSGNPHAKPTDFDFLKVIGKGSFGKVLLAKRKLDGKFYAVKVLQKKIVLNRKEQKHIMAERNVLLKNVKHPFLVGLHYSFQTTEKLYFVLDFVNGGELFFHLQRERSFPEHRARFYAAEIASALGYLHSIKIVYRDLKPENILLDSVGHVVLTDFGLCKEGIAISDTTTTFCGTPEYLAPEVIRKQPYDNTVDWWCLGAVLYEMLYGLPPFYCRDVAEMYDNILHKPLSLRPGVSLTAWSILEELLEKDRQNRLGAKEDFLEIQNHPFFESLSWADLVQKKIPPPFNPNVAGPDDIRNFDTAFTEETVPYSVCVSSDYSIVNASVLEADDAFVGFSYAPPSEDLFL

[17] = target: T3, Serine/threonine-protein kinase Sgk3 (Homo sapiens); details: at 1 µM
[18] = target: 5'-AMP-activated protein kinase catalytic subunit alpha-1 (Homo sapiens) (UniProt Q13131); details: at 0.1 µM
[19] = target: 5'-AMP-activated protein kinase catalytic subunit alpha-1 (Homo sapiens) (UniProt Q13131); details: at 1 µM
[20] = target: 5'-AMP-activated protein kinase catalytic subunit alpha-2 (Homo sapiens) (UniProt P54646); details: at 0.1 µM;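 note: mean inhibition measured on the AMPK complex of alpha2, beta1 and gamma1 subunits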
Chain of 5'-AMP-activated protein kinase catalytic subunit alpha-2 (Homo sapiens) (P54646 whole entry, looked up): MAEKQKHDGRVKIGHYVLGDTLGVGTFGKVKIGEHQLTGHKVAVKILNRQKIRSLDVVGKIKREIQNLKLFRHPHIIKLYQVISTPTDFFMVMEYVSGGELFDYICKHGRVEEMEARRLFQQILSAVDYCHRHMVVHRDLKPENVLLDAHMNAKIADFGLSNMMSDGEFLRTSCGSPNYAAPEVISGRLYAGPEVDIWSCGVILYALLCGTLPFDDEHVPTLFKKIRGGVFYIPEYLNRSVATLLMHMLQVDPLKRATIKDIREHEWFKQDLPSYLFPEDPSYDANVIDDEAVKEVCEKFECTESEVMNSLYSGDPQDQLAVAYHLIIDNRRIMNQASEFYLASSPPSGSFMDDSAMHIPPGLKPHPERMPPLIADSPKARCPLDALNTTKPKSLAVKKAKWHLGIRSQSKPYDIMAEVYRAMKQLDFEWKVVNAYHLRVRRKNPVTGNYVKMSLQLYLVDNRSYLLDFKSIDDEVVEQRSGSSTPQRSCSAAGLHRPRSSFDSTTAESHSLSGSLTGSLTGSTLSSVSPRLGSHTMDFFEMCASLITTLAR

Chain of Ribosomal protein S6 kinase alpha-1 (Homo sapiens) (Q15418 whole entry): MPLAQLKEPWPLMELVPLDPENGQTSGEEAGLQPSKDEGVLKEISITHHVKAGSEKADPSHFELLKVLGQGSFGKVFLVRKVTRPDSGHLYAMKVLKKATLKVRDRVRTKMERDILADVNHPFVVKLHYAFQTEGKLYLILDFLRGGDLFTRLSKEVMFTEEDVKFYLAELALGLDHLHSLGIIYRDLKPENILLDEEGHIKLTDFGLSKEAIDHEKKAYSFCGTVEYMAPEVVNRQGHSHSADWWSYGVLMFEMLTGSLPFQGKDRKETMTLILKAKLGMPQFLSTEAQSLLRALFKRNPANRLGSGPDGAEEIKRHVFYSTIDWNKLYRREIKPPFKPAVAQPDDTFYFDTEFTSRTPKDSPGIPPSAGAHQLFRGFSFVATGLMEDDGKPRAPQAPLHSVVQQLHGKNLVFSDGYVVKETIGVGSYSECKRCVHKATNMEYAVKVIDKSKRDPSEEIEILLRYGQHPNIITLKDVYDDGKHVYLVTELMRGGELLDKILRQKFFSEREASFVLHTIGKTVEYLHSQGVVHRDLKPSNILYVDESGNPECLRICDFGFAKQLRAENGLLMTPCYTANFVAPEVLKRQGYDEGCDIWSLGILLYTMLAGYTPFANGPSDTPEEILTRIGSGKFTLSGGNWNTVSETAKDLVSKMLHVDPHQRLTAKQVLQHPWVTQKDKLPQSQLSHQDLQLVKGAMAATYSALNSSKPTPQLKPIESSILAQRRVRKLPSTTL
Chain of Ribosomal protein S6 kinase alpha-3 (Homo sapiens) (P51812 whole entry): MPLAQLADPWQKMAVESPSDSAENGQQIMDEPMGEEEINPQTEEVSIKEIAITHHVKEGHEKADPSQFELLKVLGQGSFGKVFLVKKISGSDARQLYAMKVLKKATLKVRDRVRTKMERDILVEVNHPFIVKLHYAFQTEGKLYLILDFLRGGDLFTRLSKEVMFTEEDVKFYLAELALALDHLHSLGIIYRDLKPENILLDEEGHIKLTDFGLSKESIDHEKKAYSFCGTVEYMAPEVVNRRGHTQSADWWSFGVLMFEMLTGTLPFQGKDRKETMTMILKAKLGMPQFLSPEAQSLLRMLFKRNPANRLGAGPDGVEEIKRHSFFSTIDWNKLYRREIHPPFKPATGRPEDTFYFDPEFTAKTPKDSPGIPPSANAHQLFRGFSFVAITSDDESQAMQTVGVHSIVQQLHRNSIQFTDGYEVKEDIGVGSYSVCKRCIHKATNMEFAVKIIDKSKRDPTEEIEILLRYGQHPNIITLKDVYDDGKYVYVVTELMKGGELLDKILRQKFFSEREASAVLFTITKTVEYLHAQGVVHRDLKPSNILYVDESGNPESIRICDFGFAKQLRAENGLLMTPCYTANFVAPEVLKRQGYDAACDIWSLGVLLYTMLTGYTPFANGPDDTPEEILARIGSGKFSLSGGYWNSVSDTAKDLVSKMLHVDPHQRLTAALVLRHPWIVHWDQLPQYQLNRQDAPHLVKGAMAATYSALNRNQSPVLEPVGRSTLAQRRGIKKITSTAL
Chain of Ribosomal protein S6 kinase alpha-2 (Homo sapiens) (Q15349 whole entry): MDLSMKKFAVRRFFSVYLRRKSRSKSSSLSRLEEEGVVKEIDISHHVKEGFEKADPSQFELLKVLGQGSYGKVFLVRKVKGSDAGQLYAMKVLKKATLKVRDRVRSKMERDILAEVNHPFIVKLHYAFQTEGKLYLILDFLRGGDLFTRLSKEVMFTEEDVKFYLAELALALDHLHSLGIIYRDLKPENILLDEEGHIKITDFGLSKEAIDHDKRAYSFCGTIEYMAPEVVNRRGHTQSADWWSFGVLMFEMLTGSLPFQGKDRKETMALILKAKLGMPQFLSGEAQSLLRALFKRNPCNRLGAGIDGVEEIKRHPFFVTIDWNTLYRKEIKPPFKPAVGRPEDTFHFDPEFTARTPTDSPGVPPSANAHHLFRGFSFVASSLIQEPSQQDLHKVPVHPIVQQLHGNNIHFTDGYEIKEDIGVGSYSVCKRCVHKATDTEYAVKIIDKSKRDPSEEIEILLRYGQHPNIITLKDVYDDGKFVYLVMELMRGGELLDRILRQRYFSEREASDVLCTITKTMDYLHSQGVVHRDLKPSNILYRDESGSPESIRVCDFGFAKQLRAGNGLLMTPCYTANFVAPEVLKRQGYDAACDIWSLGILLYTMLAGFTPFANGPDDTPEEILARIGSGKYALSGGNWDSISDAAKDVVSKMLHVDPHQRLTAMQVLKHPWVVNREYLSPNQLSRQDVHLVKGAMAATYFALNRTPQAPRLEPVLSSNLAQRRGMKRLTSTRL
Chain of 5'-AMP-activated protein kinase catalytic subunit alpha-1 (Homo sapiens) (Q13131 whole entry, looked up): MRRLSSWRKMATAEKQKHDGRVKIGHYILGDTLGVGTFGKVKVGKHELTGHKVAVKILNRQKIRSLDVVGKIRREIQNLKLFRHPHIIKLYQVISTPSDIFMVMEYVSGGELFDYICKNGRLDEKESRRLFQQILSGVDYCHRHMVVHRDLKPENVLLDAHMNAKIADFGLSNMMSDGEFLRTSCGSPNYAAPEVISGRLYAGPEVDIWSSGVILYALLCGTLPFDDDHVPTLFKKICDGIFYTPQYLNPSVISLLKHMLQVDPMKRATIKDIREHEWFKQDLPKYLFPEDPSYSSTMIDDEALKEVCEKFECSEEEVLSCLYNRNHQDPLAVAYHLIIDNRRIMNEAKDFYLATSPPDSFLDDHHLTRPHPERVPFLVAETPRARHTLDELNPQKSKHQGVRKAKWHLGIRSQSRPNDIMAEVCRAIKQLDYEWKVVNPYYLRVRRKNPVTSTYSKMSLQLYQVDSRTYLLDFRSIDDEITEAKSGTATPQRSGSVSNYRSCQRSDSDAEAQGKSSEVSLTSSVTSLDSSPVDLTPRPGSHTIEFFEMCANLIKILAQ
Chain of Ribosomal protein S6 kinase alpha-6 (Homo sapiens) (Q9UK32 whole entry): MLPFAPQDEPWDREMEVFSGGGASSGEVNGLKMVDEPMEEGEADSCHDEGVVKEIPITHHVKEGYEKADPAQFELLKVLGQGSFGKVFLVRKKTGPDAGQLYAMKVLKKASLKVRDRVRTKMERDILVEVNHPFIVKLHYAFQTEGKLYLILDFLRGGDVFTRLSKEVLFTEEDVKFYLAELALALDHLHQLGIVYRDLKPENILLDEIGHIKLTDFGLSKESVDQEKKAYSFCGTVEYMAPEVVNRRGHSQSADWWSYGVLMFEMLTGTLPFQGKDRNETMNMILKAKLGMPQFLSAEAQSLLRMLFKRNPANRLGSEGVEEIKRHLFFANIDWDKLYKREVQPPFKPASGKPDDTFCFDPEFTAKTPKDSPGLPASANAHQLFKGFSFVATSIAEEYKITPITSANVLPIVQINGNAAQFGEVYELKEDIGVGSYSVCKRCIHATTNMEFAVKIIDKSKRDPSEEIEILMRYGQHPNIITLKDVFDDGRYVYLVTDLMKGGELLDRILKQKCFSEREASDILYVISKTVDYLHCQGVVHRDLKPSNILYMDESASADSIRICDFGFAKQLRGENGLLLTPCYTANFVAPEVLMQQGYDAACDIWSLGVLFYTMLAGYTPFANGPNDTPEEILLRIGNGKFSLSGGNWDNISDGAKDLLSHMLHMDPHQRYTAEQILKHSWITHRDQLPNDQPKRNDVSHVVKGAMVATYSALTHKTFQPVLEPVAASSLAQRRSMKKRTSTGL

SMILES	inhibition [1] [%]	inhibition [2] [%]	inhibition [3] [%]	inhibition [4] [%]	inhibition [5] [%]	inhibition [6] [%]	inhibition [7] [%]	inhibition [8] [%]	inhibition [9] [%]	inhibition [10] [%]	inhibition [11] [%]	inhibition [12] [%]	inhibition [13] [%]	inhibition [14] [%]	inhibition [15] [%]	inhibition [16] [%]	inhibition [17] [%]	inhibition [18] [%]	inhibition [19] [%]	inhibition [20] [%]
COC(=O)Nc1nc2cc(Oc3ccc(NC(=O)Nc4ccccc4)cc3)ccc2[nH]1	6.47	8.68	17.2	1.66	4.06	2.3	3.56	1.67	1.89	1.27	0.36	2.77	5.31	0.16	3.69	3.38	5.17	2.62	2.79	0.01
Fc1cccc(COc2ccc(Nc3ncncc3C#Cc3ccccc3)cc2Cl)c1	1.47	3.76	7.12	3.37	6.51	1.92	4.01	3.21	2.81	1.21	1.91	3.17	7.69	5.33	8.63	5.19	7.34	3.44	7.14	1.38
N#Cc1ccc2c(-c3ccnc(NC4CC4)n3)c(-c3ccc(F)cc3)nn2c1	0.26	0.99	0.79	0.57	0.36	0.08	0.42	1.03	1.48	1.23	1.24	1.64	1.98	-0.02	-1.14	2.02	1.13	0.78	0.77	0.36
COc1ccc(Nc2ncc(-c3ccccc3)o2)cc1OC	2.03	-0.31	2.22	0.28	2.18	0.01	2.14	1.32	4.35	0.4	3.67	1.25	9.75	1.33	-0.37	0.7	-1.61	0.83	5.29	-0.43
COc1ccc(-c2nn3ncccc3c2-c2ccnc(Nc3ccc(F)c(F)c3)n2)cc1	1.15	3.85	6.06	4.22	7.89	4.49	7.14	2.96	2.69	1.78	1.98	3.06	9.35	5.4	7.74	5.09	6.1	5.22	9.36	2.91
Cc1c2ccc(N(C)c3ccnc(Nc4cccc(S(N)(=O)=O)c4)n3)cc2nn1C	1.97	2.24	2.37	2	3.33	1.97	3.86	3.56	5.15	2.42	4.77	3.85	4.14	2.67	3.7	4.44	8.06	3.77	4.2	3.67
CS(=O)(=O)CCNCc1ccc(-c2ccc3ncnc(Nc4ccc(OCc5ccccc5)cc4)c3c2)o1	1.69	2.02	2.23	2.15	3.81	2.27	2.78	3.11	4.28	2.96	1.11	5.01	2.28	2.02	1.93	3.54	1.87	2.94	3.44	2.07
CCOc1ccc2c(-c3ccnc(Nc4cc(OC)cc(C(F)(F)F)c4)n3)cnn2n1	-0.21	0.14	-0.36	-0.43	-1.47	-0.09	-1.49	0.44	0.33	1.36	0.36	-0.01	1.56	0.96	3.1	1.37	-0.48	0.25	1.28	1.34
O=C(O[C@H]1CN[C@H](C#Cc2cc3ncnc(Nc4ccc5c(cnn5Cc5ccccc5)c4)c3s2)C1)N1CCOCC1	-2.07	-1.02	-1.36	-1.77	-0.14	0.74	1.52	-0.5	-1.02	-1.39	-1.11	-0.09	-1.15	-1.55	4.74	-2.07	0.07	1.24	3.86	2.29
